{"source": "the supplement of paper PMC8728848", "binders": {"B1": {"name": "SP16664B-bot-474-25-474 (Bacteroides ovatus) (protein)", "chain": "CEEDIEIGNKIDESSYLASTQLSGLLLDENTNKNSSVIELRNNEYSTNVVFRLSKLPQKGVDVQIAVEESYAAIYNTIHETDFEVFPAANVKIANNGTFVLAPDDKVTPSVKVTLTAFDGMEEDKTYIVPLTVTSSTEGVTFTETSKHMVLLVQDYRNKPNTNKGEDAVQTVLYFEVNDTNPLNALEFLTESGKYFFDHIVLFAANINWDPEKQRVYLANNENVQFLLDNNDKYLQPLRKAGMKIIISILGNHDEAGVAQLSDMGAREFARELAAYCRAYNLDGVAFDDEYSNSPDLSNPWLASPSAYAGSRLMYECKAVMPEKIVSLYNLGNMYSSSLQVIDGIEPGQYCDYAVADYGGAAGPGTGMTLKQCAGMSIELRRGSGNSSESTARSRKEAGYGYYMFFALDPSLYGSQVYRCQSVCKGLYDETLVYPSYYYKKNSTEREAIN"}}, "assay_in_all_cases": "glycan array binding signal (z-score within array); higher = stronger binding", "conditions_in_all_cases": "glycan notation: IUPAC condensed, linker removed", "key": {"Gal4S6S(b1-4)GlcNAc": {"target": "Gal4S6S(b1-4)GlcNAc", "outline": "(§1)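 The binding signal is a Z-score computed within each array. Data were drawn from 3228 arrays in the Consortium for Functional Glycomics database, restricted to those with a known protein sequence. Scores were averaged over arrays of the same protein sequence at different concentrations or buffers, and over linkers, and negative values can be taken as non-binding.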"}, "Gal6S(b1-3)GlcNAc": {"target": "Gal6S(b1-3)GlcNAc", "outline": "as §1"}, "Gal6S(b1-3)GlcNAc6S": {"target": "Gal6S(b1-3)GlcNAc6S", "outline": "as §1"}, "Gal6S(b1-4)Glc": {"target": "Gal6S(b1-4)Glc", "outline": "as §1"}, "Gal6S(b1-4)Glc6S": {"target": "Gal6S(b1-4)Glc6S", "outline": "as §1"}, "Gal6S(b1-4)GlcNAc6S": {"target": "Gal6S(b1-4)GlcNAc6S", "outline": "as §1"}, "Glc(a1-4)Glc": {"target": "Glc(a1-4)Glc", "outline": "as §1"}, "[1]": {"target": "GlcNAc(a1-4)Gal(b1-4)GalNAc", "outline": "as §1"}, "[2]": {"target": "GlcNAc(a1-4)Gal(b1-4)GlcNAc(b1-3)Gal(b1-4)GlcNAc(b1-3)Gal(b1-4)GlcNAc", "outline": "as §1"}, "[3]": {"target": "GlcNAc(a1-4)Gal(b1-4)GlcNAc(b1-3)Gal(b1-4)[Fuc(a1-3)]GlcNAc(b1-3)Gal(b1-4)[Fuc(a1-3)]GlcNAc", "outline": "as §1"}, "[4]": {"target": "GlcNAc(b1-2)[GlcNAc(b1-4)]Man(a1-3)[GlcNAc(b1-2)Man(a1-6)]Man(b1-4)GlcNAc(b1-4)GlcNAc", "outline": "as §1"}, "[5]": {"target": "GlcNAc(b1-3)Gal(b1-4)GlcNAc(b1-2)Man(a1-3)[GlcNAc(b1-3)Gal(b1-4)GlcNAc(b1-2)Man(a1-6)]Man(b1-4)GlcNAc(b1-4)[Fuc(a1-6)]GlcNAc", "outline": "as §1"}, "[6]": {"target": "GlcNAc(b1-3)Gal(b1-4)GlcNAc(b1-3)Gal(b1-4)GlcNAc(b1-2)Man(a1-3)[GlcNAc(b1-3)Gal(b1-4)GlcNAc(b1-3)Gal(b1-4)GlcNAc(b1-2)Man(a1-6)]Man(b1-4)GlcNAc(b1-4)[Fuc(a1-6)]GlcNAc", "outline": "as §1"}, "[7]": {"target": "GlcNAc(b1-3)Gal(b1-4)GlcNAc(b1-3)Gal(b1-4)GlcNAc(b1-3)Gal(b1-4)GlcNAc(b1-2)[GlcNAc(b1-3)Gal(b1-4)GlcNAc(b1-3)Gal(b1-4)GlcNAc(b1-3)Gal(b1-4)GlcNAc(b1-6)]Man(a1-6)[GlcNAc(b1-3)Gal(b1-4)GlcNAc(b1-3)Gal(b1-4)GlcNAc(b1-3)Gal(b1-4)GlcNAc(b1-2)Man(a1-3)]Man(b1-4)GlcNAc(b1-4)[Fuc(a1-6)]GlcNAc", "outline": "as §1"}, "[8]": {"target": "GlcNAc(b1-3)Gal(b1-4)GlcNAc(b1-3)Gal(b1-4)GlcNAc(b1-3)Gal(b1-4)GlcNAc(b1-3)Gal(b1-4)GlcNAc(b1-2)Man(a1-3)[GlcNAc(b1-3)Gal(b1-4)GlcNAc(b1-3)Gal(b1-4)GlcNAc(b1-3)Gal(b1-4)GlcNAc(b1-3)Gal(b1-4)GlcNAc(b1-2)Man(a1-6)]Man(b1-4)GlcNAc(b1-4)[Fuc(a1-6)]GlcNAc", "outline": "as §1"}, "[9]": {"target": "GlcNAc(b1-3)Gal(b1-4)GlcNAc(b1-6)[Gal(b1-3)]GalNAc", "outline": "as §1"}, "GlcNAc(b1-3)Man": {"target": "GlcNAc(b1-3)Man", "outline": "as §1"}, "GlcNAc(b1-6)GalNAc": {"target": "GlcNAc(b1-6)GalNAc", "outline": "as §1"}, "[10]": {"target": "Man(a1-2)Man(a1-2)Man(a1-6)[Man(a1-3)]Man", "outline": "as §1"}, "[11]": {"target": "Man(a1-2)Man(a1-3)[Man(a1-2)Man(a1-6)]Man", "outline": "as §1"}, "[12]": {"target": "Man(a1-2)Man(a1-3)[Man(a1-6)]Man(a1-6)[Man(a1-2)Man(a1-3)]Man(b1-4)GlcNAc(b1-4)GlcNAc", "outline": "as §1"}, "Man(a1-6)Man": {"target": "Man(a1-6)Man", "outline": "as §1"}, "MurNAc(b1-4)GlcNAc": {"target": "MurNAc(b1-4)GlcNAc", "outline": "as §1"}, "[13]": {"target": "Neu5Ac(a2-3)Gal(b1-3)[Fuc(a1-4)]GlcNAc(b1-3)Gal(b1-4)[Fuc(a1-3)]GlcNAc", "outline": "as §1"}, "[14]": {"target": "Neu5Ac(a2-3)Gal(b1-4)GlcNAc(b1-3)Gal(b1-3)GlcNAc", "outline": "as §1"}, "[15]": {"target": "Neu5Ac(a2-3)Gal(b1-4)GlcNAc(b1-6)GalNAc", "outline": "as §1"}, "[16]": {"target": "Neu5Ac(a2-3)Gal(b1-4)GlcNAc(b1-6)[Gal(b1-3)]GalNAc", "outline": "as §1"}, "[17]": {"target": "Neu5Ac(a2-3)[GalNAc(b1-4)]Gal(b1-4)GlcNAc", "outline": "as §1"}, "[18]": {"target": "Neu5Ac(a2-3)[GalNAc(b1-4)]Gal(b1-4)GlcNAc(b1-3)GalNAc", "outline": "as §1"}, "[19]": {"target": "Neu5Ac(a2-6)Gal(b1-4)GlcNAc(b1-2)Man(a1-3)[Neu5Ac(a2-6)Gal(b1-4)GlcNAc(b1-2)Man(a1-6)]Man(b1-4)GlcNAc(b1-4)GlcNAc", "outline": "as §1"}, "[20]": {"target": "Neu5Ac(a2-6)Gal(b1-4)GlcNAc(b1-3)GalNAc", "outline": "as §1"}, "[21]": {"target": "Neu5Ac(a2-6)Gal(b1-4)GlcNAc(b1-6)[Gal(b1-3)]GalNAc", "outline": "as §1"}, "[22]": {"target": "Neu5Ac9Ac(a2-3)Gal(b1-4)GlcNAc", "outline": "as §1"}, "[23]": {"target": "Neu5Gc(a2-3)Gal(b1-3)[Fuc(a1-4)]GlcNAc", "outline": "as §1"}, "[24]": {"target": "Neu5Gc(a2-3)Gal(b1-4)GlcNAc(b1-3)Gal(b1-4)GlcNAc(b1-2)Man(a1-3)[Neu5Gc(a2-3)Gal(b1-4)GlcNAc(b1-3)Gal(b1-4)GlcNAc(b1-2)Man(a1-6)]Man(b1-4)GlcNAc(b1-4)GlcNAc", "outline": "as §1"}, "[25]": {"target": "Neu5Gc(b2-6)Gal(b1-4)GlcNAc", "outline": "as §1"}}, "note": "Shown is part of a subset that was picked to be rich in the strongest signals."}
{"binder": "B1", "values": [{"measurement": "glycan array binding signal (z-score)", "setting": "Gal4S6S(b1-4)GlcNAc", "result": -0.008}, {"measurement": "glycan array binding signal (z-score)", "setting": "Gal6S(b1-3)GlcNAc", "result": 0.118}, {"measurement": "glycan array binding signal (z-score)", "setting": "Gal6S(b1-3)GlcNAc6S", "result": 0.522}, {"measurement": "glycan array binding signal (z-score)", "setting": "Gal6S(b1-4)Glc", "result": -0.453}, {"measurement": "glycan array binding signal (z-score)", "setting": "Gal6S(b1-4)Glc6S", "result": 0.797}, {"measurement": "glycan array binding signal (z-score)", "setting": "Gal6S(b1-4)GlcNAc6S", "result": -0.289}, {"measurement": "glycan array binding signal (z-score)", "setting": "Glc(a1-4)Glc", "result": -0.119}, {"measurement": "glycan array binding signal (z-score)", "setting": "[1]", "result": 0.293}, {"measurement": "glycan array binding signal (z-score)", "setting": "[2]", "result": -0.159}, {"measurement": "glycan array binding signal (z-score)", "setting": "[3]", "result": 4.58}, {"measurement": "glycan array binding signal (z-score)", "setting": "[4]", "result": 0.16}, {"measurement": "glycan array binding signal (z-score)", "setting": "[5]", "result": 0.352}, {"measurement": "glycan array binding signal (z-score)", "setting": "[6]", "result": 11.2}, {"measurement": "glycan array binding signal (z-score)", "setting": "[7]", "result": 0.018}, {"measurement": "glycan array binding signal (z-score)", "setting": "[8]", "result": 0.334}, {"measurement": "glycan array binding signal (z-score)", "setting": "[9]", "result": 1.57}, {"measurement": "glycan array binding signal (z-score)", "setting": "GlcNAc(b1-3)Man", "result": 0.501}, {"measurement": "glycan array binding signal (z-score)", "setting": "GlcNAc(b1-6)GalNAc", "result": -0.234}, {"measurement": "glycan array binding signal (z-score)", "setting": "[10]", "result": -0.417}, {"measurement": "glycan array binding signal (z-score)", "setting": "[11]", "result": -0.568}, {"measurement": "glycan array binding signal (z-score)", "setting": "[12]", "result": -0.368}, {"measurement": "glycan array binding signal (z-score)", "setting": "Man(a1-6)Man", "result": 0.198}, {"measurement": "glycan array binding signal (z-score)", "setting": "MurNAc(b1-4)GlcNAc", "result": -0.181}, {"measurement": "glycan array binding signal (z-score)", "setting": "[13]", "result": 0.654}, {"measurement": "glycan array binding signal (z-score)", "setting": "[14]", "result": -0.055}, {"measurement": "glycan array binding signal (z-score)", "setting": "[15]", "result": -0.362}, {"measurement": "glycan array binding signal (z-score)", "setting": "[16]", "result": -0.456}, {"measurement": "glycan array binding signal (z-score)", "setting": "[17]", "result": -0.21}, {"measurement": "glycan array binding signal (z-score)", "setting": "[18]", "result": 0.051}, {"measurement": "glycan array binding signal (z-score)", "setting": "[19]", "result": -0.081}, {"measurement": "glycan array binding signal (z-score)", "setting": "[20]", "result": -0.034}, {"measurement": "glycan array binding signal (z-score)", "setting": "[21]", "result": -0.15}, {"measurement": "glycan array binding signal (z-score)", "setting": "[22]", "result": -0.181}, {"measurement": "glycan array binding signal (z-score)", "setting": "[23]", "result": -0.071}, {"measurement": "glycan array binding signal (z-score)", "setting": "[24]", "result": -0.304}, {"measurement": "glycan array binding signal (z-score)", "setting": "[25]", "result": 0.041}]}
